Rows were chosen to be rich in hits. Some 3.3% of all compounds tested hit in one or more screens of this group.
Rpn11 inh: Rpn11 (human) deubiquitinase inhibition; O00487; human 26S proteasome, Ub4-pepOG fluorescence polarization; 20S core pre-blocked with epoxomicin; inhibition, % at 20 µM; 360,000 compounds, 0.59% hits;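 active = inhibition at 20 µM, scaled to each plate's controls, above about 33%, limit read from the data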
Target sequence (O00487 whole entry, looked up): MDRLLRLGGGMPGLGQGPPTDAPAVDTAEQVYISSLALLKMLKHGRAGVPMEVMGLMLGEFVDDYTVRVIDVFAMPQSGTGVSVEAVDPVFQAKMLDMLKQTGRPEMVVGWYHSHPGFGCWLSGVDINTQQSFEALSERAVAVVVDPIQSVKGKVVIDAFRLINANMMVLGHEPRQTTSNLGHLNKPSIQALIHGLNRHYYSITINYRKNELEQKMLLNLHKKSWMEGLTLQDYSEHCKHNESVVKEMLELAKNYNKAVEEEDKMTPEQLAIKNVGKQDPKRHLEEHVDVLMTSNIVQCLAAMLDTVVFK
Fh CTSL1 inh: counter-screen for PFM18AAP inhibitors: inhibitors of F. hepatica cathepsin L1; recombinant F. hepatica cathepsin L1, Z-Leu-Arg-MCA fluorescence; inhibition, % at 5.96 µM; 300,000 compounds, 0.49% hits; AID 1906;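 active = inhibition above the mean of all tested compounds plus 3 SD, set per screening campaign, cut at about 17% in these data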;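 note: 0% = plate median of test compound wells and 100% = 1 µM Z-Phe-Ala-diazomethylketone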
PHOSPHO1 inh: PHOSPHO1 (human) inhibition; Q8TCT1; 290,000 compounds, 1.1% hits; recombinant PHOSPHO1, absorbance phosphatase assay; inhibition, % at 13.3 µM; AID 1565; in the data active = inhibition above about 60%
Target sequence (Q8TCT1 whole entry, looked up): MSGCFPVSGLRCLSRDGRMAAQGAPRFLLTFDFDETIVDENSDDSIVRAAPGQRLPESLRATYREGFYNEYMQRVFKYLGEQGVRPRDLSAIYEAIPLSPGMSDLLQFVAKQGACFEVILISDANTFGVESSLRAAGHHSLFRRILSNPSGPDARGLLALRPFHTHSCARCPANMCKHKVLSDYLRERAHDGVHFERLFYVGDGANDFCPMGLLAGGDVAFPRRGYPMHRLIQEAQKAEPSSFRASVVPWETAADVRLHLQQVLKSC
HNF4A DNA FP: change in binding of human HNF4 alpha to DNA; P41235; HNF4a-FITC DNA binding, fluorescence polarization, 1 h; activity change, % at 10 µM; 360,000 compounds, 0.3% hits; in the data active = activity change above about 30%, passing the limit was not always enough
CendR NRP1 mod: modulators of CendR peptide binding to human neuropilin-1; 360,000 compounds, 0.85% hits; FAM-RPARPAR peptide binding to NRP-1, fluorescence polarization; AID 602438; O14786; inhibition, % at 25 µM;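 active = inhibition or corrected inhibition above about 18%, plus a signal ratio from 0.5 to 1.5, limit read from the data, passing the limit was not always enough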
TPT1 inhibitor: inhibitors of Candida albicans tRNA 2'-phosphotransferase TPT1. 300,000 compounds, 0.81% hits. AID 1962. recombinant caTPT1, FP RNA substrate dephosphorylation. inhibition, % at 5 µM;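 active = inhibition above the mean of all tested compounds plus 3 SD, set per screening campaign, cut at about 24% in these data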;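 note: plate controls were DMSO alone for no effect and ferristatin control at 100 nM for full effect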
* hit, by the source's call.

How did O=C(NCc1ccc(Cl)c(Cl)c1)c1cc(C2CCCCN2C(=O)OCCF)on1 (centres undefined) do in these assays?
Rpn11 inh: 4; HNF4A DNA FP: -2; CendR NRP1 mod: -8

What do the screens show for `CN(C)CCCOC(=O)c1cc2ccccc2o1`?
Rpn11 inh: 7; Fh CTSL1 inh: -3; PHOSPHO1 inh: 11; HNF4A DNA FP: -1; CendR NRP1 mod: 24*; TPT1 inhibitor: -5

How did CSCCC1NC(=O)N(CC(=O)Nc2ccc(-c3ccccc3)cc2)C1=O (centres undefined) do in these assays?
Rpn11 inh: 6; Fh CTSL1 inh: -14; PHOSPHO1 inh: 16; HNF4A DNA FP: 3; CendR NRP1 mod: -8; TPT1 inhibitor: 2

How did CCN1C(=O)c2ccc(C(=O)Nc3ncc(C)s3)cc2C1=O do in these assays?
Rpn11 inh: -2; Fh CTSL1 inh: 6; PHOSPHO1 inh: 47; HNF4A DNA FP: 4; CendR NRP1 mod: 11; TPT1 inhibitor: 0

How did CCn1nc(C)cc1C(=O)N(C)C1CCCN(Cc2ccccc2F)C1 (centres undefined) do in these assays?
Rpn11 inh: 7; Fh CTSL1 inh: 1; PHOSPHO1 inh: 48; HNF4A DNA FP: 5; CendR NRP1 mod: 15; TPT1 inhibitor: -1

Results for CN(C)c1ccc(C(=O)/C=C/c2cccnc2)cc1 ?
Rpn11 inh: -6; Fh CTSL1 inh: 2; PHOSPHO1 inh: -38; HNF4A DNA FP: 1; CendR NRP1 mod: 6; TPT1 inhibitor: 3

How did COc1cc(C2C(C(C)=O)=C(O)C(=O)N2c2ccc(Br)cn2)ccc1O (centres undefined) do in these assays?
Rpn11 inh: -8; Fh CTSL1 inh: 1; PHOSPHO1 inh: -23; HNF4A DNA FP: 1; CendR NRP1 mod: -2; TPT1 inhibitor: 0

How did CC(=O)NC(N(C#N)c1nc(Cl)nc(N(C)C)n1)C(Cl)(Cl)Cl (centres undefined) do in these assays?
Rpn11 inh: -7; Fh CTSL1 inh: -1; PHOSPHO1 inh: 37; HNF4A DNA FP: -1; CendR NRP1 mod: 6; TPT1 inhibitor: -2

What do the screens show for `COc1cc(C(=O)COC(=O)c2ccc([N+](=O)[O-])o2)cc(OC)c1OC`?
Rpn11 inh: 3; HNF4A DNA FP: 6; CendR NRP1 mod: 21*

How did CCN1C(=O)/C(=C/N2CCc3ccccc3C2)SC1=S do in these assays?
Rpn11 inh: -2; Fh CTSL1 inh: -2; PHOSPHO1 inh: -4; HNF4A DNA FP: -1; CendR NRP1 mod: -8; TPT1 inhibitor: 0

What do the screens show for `O=C(CSCc1ccco1)N1CCc2ccccc21`?
Rpn11 inh: 0; Fh CTSL1 inh: 1; PHOSPHO1 inh: 22; HNF4A DNA FP: 1; CendR NRP1 mod: 1; TPT1 inhibitor: 1

Results for Cc1ccc(NCc2nnc(SCC(=O)Nc3ncc(C)s3)n2Cc2ccco2)c(C)c1 ?
Rpn11 inh: 2; Fh CTSL1 inh: 1; PHOSPHO1 inh: 73*; HNF4A DNA FP: 0; CendR NRP1 mod: -7; TPT1 inhibitor: -3

How did Cc1ccc(NC2=C(N3CCOCC3)C(=O)c3ccccc3C2=O)cc1 do in these assays?
Rpn11 inh: 8; Fh CTSL1 inh: 17*; PHOSPHO1 inh: 28; HNF4A DNA FP: -2; CendR NRP1 mod: 8; TPT1 inhibitor: -2

How did O=S(=O)(Nc1ccc(Br)cc1)c1cccc(NS(=O)(=O)c2cccs2)c1 do in these assays?
Rpn11 inh: 7; HNF4A DNA FP: -2; CendR NRP1 mod: 21*

Results for O=C1CCN(N=Nc2cccc(Cl)c2)N1 ?
Fh CTSL1 inh: 0; PHOSPHO1 inh: 72*; TPT1 inhibitor: 6

How did CC(C)c1ccc(C(C)NCCS(=O)(=O)c2ccc(Cl)cc2)cc1 (centres undefined) do in these assays?
Rpn11 inh: -4; Fh CTSL1 inh: 6; PHOSPHO1 inh: 73*; HNF4A DNA FP: 4; CendR NRP1 mod: -1; TPT1 inhibitor: 1

Results for CCCC1CC(CSC(=N)N)OC1=O (centres undefined) ?
Rpn11 inh: 0; Fh CTSL1 inh: 0; PHOSPHO1 inh: 6; HNF4A DNA FP: -3; CendR NRP1 mod: 27*; TPT1 inhibitor: -5

How did O=C(/C=C\c1ccc(-c2ccccc2)o1)c1ccccc1 do in these assays?
Rpn11 inh: 33; Fh CTSL1 inh: 66*; PHOSPHO1 inh: 8; HNF4A DNA FP: 1; CendR NRP1 mod: -19; TPT1 inhibitor: 14

Results for CC(=O)c1cccc(OCC(=O)Nc2cc(S(=O)(=O)N3CCOCC3)ccc2N2CCCC2)c1 ?
Rpn11 inh: 0; Fh CTSL1 inh: 0; HNF4A DNA FP: 1; CendR NRP1 mod: 7; TPT1 inhibitor: -2

What do the screens show for `CCn1c(COc2c(C)cccc2C)nnc1SCC(=O)N1CCN(c2ccccc2)CC1`?
Rpn11 inh: -7; Fh CTSL1 inh: 4; PHOSPHO1 inh: 33; HNF4A DNA FP: 2; CendR NRP1 mod: 37*; TPT1 inhibitor: -1

How did CCOC(=O)C1C(=O)NC(SC)=C(C#N)C1c1ccccc1F (centres undefined) do in these assays?
Rpn11 inh: 3; Fh CTSL1 inh: -3; PHOSPHO1 inh: 1; HNF4A DNA FP: 2; CendR NRP1 mod: -1; TPT1 inhibitor: -5

What do the screens show for `CC(=O)N1CCc2cc(S(=O)(=O)CCC(=O)NCCc3ccc(Cl)cc3)ccc21`?
Rpn11 inh: 1; Fh CTSL1 inh: -2; PHOSPHO1 inh: 65*; HNF4A DNA FP: -1; CendR NRP1 mod: 11; TPT1 inhibitor: -1

What do the screens show for `Cc1ccc(/C([O-])=C(/C(=S)NCc2ccco2)[n+]2ccccc2)cc1`?
Fh CTSL1 inh: 2; PHOSPHO1 inh: 100*; TPT1 inhibitor: 4

What do the screens show for `Cc1cc(C)n(-c2nnc(NCc3ccc(Cl)cc3)nn2)n1`?
Rpn11 inh: 9; Fh CTSL1 inh: -6; PHOSPHO1 inh: 12; HNF4A DNA FP: 1; CendR NRP1 mod: 30*; TPT1 inhibitor: -1

How did Cc1nc(SCC(=O)NCc2ccc3c(c2)OCO3)c(C#N)c2c1CCCC2 do in these assays?
Rpn11 inh: -4; Fh CTSL1 inh: 21*; PHOSPHO1 inh: 9; HNF4A DNA FP: 2; CendR NRP1 mod: 3; TPT1 inhibitor: 4

Results for CS(=O)(=O)N1CCc2cc(C(=O)N3CCCC3)ccc21 ?
Rpn11 inh: 1; Fh CTSL1 inh: -3; PHOSPHO1 inh: 20; HNF4A DNA FP: 3; CendR NRP1 mod: 13; TPT1 inhibitor: 0

How did c1ccc(CSc2nnc(-c3cccs3)n2Cc2ccco2)cc1 do in these assays?
Rpn11 inh: -4; Fh CTSL1 inh: -1; PHOSPHO1 inh: -7; HNF4A DNA FP: 3; CendR NRP1 mod: -23; TPT1 inhibitor: -3

How did O=P1(NC2CCCCC2)OCC2(CO1)COP(=O)(NC1CCCCC1)OC2 (centres undefined) do in these assays?
Rpn11 inh: 2; HNF4A DNA FP: -1; CendR NRP1 mod: -7

Results for CCOc1ccc(C2=Cc3cc(OC)c(OC)cc3C(=C(Cl)Cl)O2)cc1 ?
PHOSPHO1 inh: 67*

How did CC(=O)N(Cc1nc2sc(C)c(C)c2c(=O)[nH]1)C1CCCC1 do in these assays?
Rpn11 inh: -7; Fh CTSL1 inh: 27*; PHOSPHO1 inh: 45; HNF4A DNA FP: 0; CendR NRP1 mod: 5; TPT1 inhibitor: 4

From PubChem
